SMILES strings stand for the structures. About 83,000 compounds went through this panel and 20% of them were active in at least one assay; those are over-represented in the sample as a whole.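 Plates (96-well) were seeded with cells, treated with compound at one concentration, and incubated for 48 hours before percent growth was determined.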 A number with no mark means an inactive call. The source made the active and inactive calls. Rule for the calls: active = growth percent below 10; inactive = the rest.

Common to all, as to assay: NCI-60 one-dose screen, 48 h (100 = growth as untreated, 0 = no growth, -100 = all killed)
Conditions in all cases: 10 µM

For experiment [1], the system named is NCI-H23 lung.
The test system of experiment [2] is NCI-H226 lung.
The subject of experiment [3] is NCI-H322M lung.
Experiment [4] deals with HOP-62 NSCLC.
Experiment [5] relates to NCI-H460 lung.
Experiment [6] concerns HOP-92 NSCLC.
Experiment [7] deals with NCI-H522 lung.
Experiment [8] deals with A549/ATCC NSCLC.
Experiment [9] concerns 786-0 renal.
Experiment [10] deals with COLO 205 colon.

With `N#Cc1c(NC(=O)c2ccc(C(F)(F)F)cc2)sc2c1CCC(=O)C2`, the growth was -56.9% (active) in experiment [1]; -21.2% (active) in experiment [2]; 22.3% in experiment [3]; -37.7% (active) in experiment [4]; 0.648% (active) in experiment [5]; -57% (active) in experiment [6]. Moreover, the growth was -57.3% (active) in [7], -41.9% (active) in experiment [8], -8.91% (active) in experiment [9] and -95.3% (active) in experiment [10].
As for `O=C(CNc1nc(-c2ccccc2)cs1)Nc1ccc([N+](=O)[O-])cc1`, the growth in experiment [1] was -6.85% (active); in experiment [2] it was 29.4%; in experiment [3], 6.59% (active); in [4] it was 33.3%; in experiment [5] it was 35%; in [6], 42.8%. The growth in [7] is -74.6% (active); in [8], 42.8%; in [9] it was 16%; in experiment [10] it was -83.3% (active).
`COc1ccc(/C=N/N=C(\C)c2ccc3c(c2)Nc2ccccc2S3)cc1O`: the growth is 35.9% in experiment [1]; 49.2% in experiment [2]; 71.2% in [3]; 80.1% in [4]; 41.1% in experiment [5]; 74.1% in experiment [6]. Also, the growth is 48.3% in experiment [7], 63.9% in experiment [8], 73.9% in experiment [9] and 99.9% in experiment [10].
Take `CC(=O)Nc1ccc(-n2cnc3cc(-c4ccc(O)cc4)ccc32)cc1C`: the growth in [1] was 47.6%; in experiment [2], 57%; in [3], 74.9%; in [4], 63.5%; in experiment [5] it was 36.4%; in experiment [6], 67.2%. The growth was -29.1% (active) in experiment [7], 47.5% in experiment [8], 55.7% in [9] and 93.9% in [10].
Consider `NC1=NC(c2ccccc2Cl)N=C(Nc2nn[nH]n2)N1` (stereo not given), for which the growth in [1] was 106%; in experiment [2], 105%; in experiment [3], 111%; in experiment [4], 108%; in experiment [5], 108%; in experiment [6], 95.3%. The growth in experiment [7] was 102%; in [8], 103%; in experiment [9] it was 103%; in [10], 116%.
In the case of `COc1ccccc1[C@H]1C(C(=O)c2ccc(Cl)cc2)C2(N[C@@H]1c1ccccc1)C(=O)Nc1ccc(Cl)cc12` (stereo not given in full), the growth was -1.97% (active) in [1]; 4.06% (active) in experiment [2]; 32.9% in experiment [3]; 26% in experiment [4]; 8.58% (active) in experiment [5]; 7.15% (active) in experiment [6]. The growth in experiment [7] was -5.89% (active); in [8] it was 15.8%; in experiment [9] it was 8.8% (active); in experiment [10] it was -69.7% (active).
On to `Cn1cc(/C=N/Nc2cccc(Cl)n2)c2ccccc21`, for which the growth in experiment [1] is 69.2%; in [2] it was 68.9%; in experiment [3], 89.9%; in experiment [4], 75.8%; in experiment [5], 63.8%; in experiment [6], 42.8%. Moreover, the growth was 74.3% in [7], 76% in [8], 63.7% in [9] and 67.7% in experiment [10].
Consider `O=C(CNc1nc(-c2ccccc2)cs1)Nc1ccc([N+](=O)[O-])cc1Cl`, for which the growth in experiment [1] was 0.556% (active); in experiment [2], 31.5%; in [3] it was 60.3%; in experiment [4] it was 42.4%; in [5] it was 51.6%; in experiment [6] it was 29%. In addition, the growth in experiment [7] was -19.1% (active); in experiment [8], 44.1%; in experiment [9], 38.1%; in experiment [10], 60.7%.
For `COC(=O)C(Cc1ccc(O)c(O)c1)NC(=O)C(CSC/C=C(\C)CCCC(C)CCCC(C)CCCC(C)C)NC(C)=O` (stereo not given), the growth is 31.1% in experiment [1]; 30.3% in experiment [2]; 67.1% in [3]; 26.5% in experiment [4]; 18.9% in experiment [5]; 18.5% in [6]. Besides, the growth in experiment [7] was -85.6% (active); in [8] it was 18.9%; in experiment [9], 51.4%; in experiment [10], 3.84% (active).
Turning to `O=C(CS(=O)(=O)c1oc(-c2ccc(Cl)cc2)nc1S(=O)(=O)c1ccccc1)N1CCCC1`, the growth is 17.1% in [1]; 71.9% in [2]; 83.9% in experiment [3]; 93.5% in experiment [4]; 73.3% in experiment [5]; -73% (active) in experiment [6]. In addition, the growth in experiment [7] is -89.3% (active); in experiment [8], 79.1%; in [9], -44.3% (active); in experiment [10], -91% (active).
`O=S(=O)(c1ccc(Cl)cc1)c1nc(-c2ccccc2)oc1S(=O)(=O)c1ccc(Cl)cc1`: the growth in experiment [1] was 78.9%; in [2] it was 87.5%; in experiment [3] it was 101%; in [4], 91.3%; in experiment [5] it was 98%; in [6] it was 85.7%. The growth in [7] was 88.1%; in experiment [8], 94.2%; in experiment [9] it was 94.9%; in experiment [10], 102%.
In the case of `O=c1c2ccccc2nc(COc2ccccc2)n1/N=C/c1ccc(F)cc1`, the growth in experiment [1] was 85.6%; in [2], 78.9%; in experiment [3], 96.6%; in [4], 105%; in experiment [5], 85.4%; in experiment [6], 100%. In addition, the growth is 81.8% in experiment [7], 86.2% in experiment [8], 89.4% in [9] and 114% in experiment [10].
In the case of `CCCn1c(=O)c2[nH]c(-c3ccc(OCc4nc5ccc(C#N)cc5[nH]4)cc3)nc2n(CCC)c1=O`, the growth in [1] was 81.5%; in experiment [2] it was 51.2%; in experiment [3], 76.3%; in [4], 77.9%; in experiment [5], 66.2%; in experiment [6], 78.5%. In addition, the growth in experiment [7] is 71.1%; in experiment [8], 79.9%; in experiment [9], 72.1%; in [10], 94.9%.
